An excerpt weighted towards active compounds, which were near 4.2% of everything screened.
CCHFV vOTU inh – blocks the CCHF virus ovarian tumor domain protease; CCHFV vOTU protease, Pep-AMC fluorescence; inhibition, % at 11.5 µM; actives 0.55% (n = 370,000); AID 651958; also: 0% = vehicle wells with enzyme and 100% = no enzyme wells
FBA Mtb inh – inhibits M. tuberculosis FBA enzyme | inhibition, % at 1 µM | actives 2.3% (n = 360,000) | P9WQA3 | purified M. tuberculosis FBA, fluorescence read-out | AID 588726; in the data active = inhibition above about 27%;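 also: 0% = vehicle and 100% = reference inhibitor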
Target sequence (P9WQA3 whole entry, looked up): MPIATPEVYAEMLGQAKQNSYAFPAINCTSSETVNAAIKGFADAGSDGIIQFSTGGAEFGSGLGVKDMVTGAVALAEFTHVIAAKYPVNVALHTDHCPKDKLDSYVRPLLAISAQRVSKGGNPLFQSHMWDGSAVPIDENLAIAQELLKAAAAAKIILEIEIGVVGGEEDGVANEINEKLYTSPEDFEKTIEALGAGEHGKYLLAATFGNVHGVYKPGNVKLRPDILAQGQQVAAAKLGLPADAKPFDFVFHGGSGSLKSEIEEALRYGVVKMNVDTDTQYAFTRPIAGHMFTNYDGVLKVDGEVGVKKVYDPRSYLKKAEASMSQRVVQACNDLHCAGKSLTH
RecA splice inh – blocks M. tuberculosis RecA intein splicing; cell-free RecA intein splicing, fluorescence; inhibition, % (concentration not given with the values); actives 0.75% (n = 290,000); AID 2221; in the data active = inhibition above about 30%;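 also: 0% = vehicle wells and 100% = reference inhibitor control wells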
GDH-TPI counter – inhibits GDH-TPI coupling enzymes, artifact for Mtb FBA screen. actives 1.2% (n = 360,000). AID 588335. inhibition, % at 4.8 µM. GDH-TPI coupled enzyme counterscreen, NADH absorbance;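 also: 0% = DMSO wells and 100% = wells lacking the enzyme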
An asterisk follows results filed as active; i = inactive; . = no result shown; + = active, no number. Rule as the data show it, unless noted: active = inhibition above about 30%; inactive = the rest.

SMILES	CCHFV vOTU inh	FBA Mtb inh	RecA splice inh	GDH-TPI counter
C[C@H]1CCCCO[C@@H](CN(C)CC2CC2)[C@@H](C)CN([C@@H](C)CO)C(=O)c2cc(NS(=O)(=O)c3ccccc3)ccc2O1	-4.5	.	.	.
C/C(=N\NC(=O)c1nc2ccccn2c1C)c1cc2ccccc2o1	4.8	1.2	-1.3	33.4*
CN1CCCN(C(=O)c2ccc(Br)s2)CC1	1.9	-2.0	-4.4	2.1
COc1ccc2nc(N3CCC(C)CC3)c(C#N)cc2c1	-9.4	8.7	-279.7	1.8
Nc1ccccc1-c1nc2ccccc2[nH]1	-246.5	+	-36.6	11.4
CN(C(=O)c1ccccc1C(=O)OCC(=O)Nc1ccc(S(N)(=O)=O)cc1)c1ccccc1	10.6	-2.2	2.3	-1.4
O=C(O)c1ccc(/C=N/Nc2ncc(C(F)(F)F)cc2Cl)cc1	0.0	-1.3	-4.3	36.9*
CNc1cncc(-c2ccc(F)c(F)c2)n1	-183.6	167.5*	.	22.6
COc1ccc(N(CC(=O)N2CCC(C(N)=O)CC2)S(=O)(=O)c2ccccc2)cc1	7.8	0.9	.	1.5
COc1ccccc1Oc1c(C)oc2c(CN3CCOCC3)c(O)ccc2c1=O	-141.6	180.5*	-1.8	20.6
COc1ccc(C2CC(c3cccs3)=NN2C(=O)CSC2=NCCS2)cc1 (centres undefined)	19.9	11.2	40.9*	-8.0
COc1cc(/C=N/n2nnnc2N)ccc1OCc1c(C)no[n+]1[O-]	-5.2	5.1	-1.9	7.7
COc1cccc(-c2ccc(C#N)c(OC(=O)c3c(Cl)cccc3Cl)n2)c1	-18.2	10.4	-0.8	6.6
c1ccc(-c2ccc(-c3cn4c(n3)CCC4)cc2)cc1	-2.4	157.6*	6.7	0.0
CCOc1ccc(-n2c(SCC(=O)O)nc3sc4c(c3c2=O)CCCC4)cc1	4.6	1.9	1.8	18.6
CCCn1c(-c2cccc(F)c2)nc2c1c(=O)[nH]c(=O)n2Cc1ccccc1	10.7	5.8	-0.4	-0.7
COc1cc(OC)cc(-c2c(C#Cc3ccsc3)c3cc(-c4ccc(OC)nc4)ccc3n2C)c1	-4.1	18.4	.	44.2*
Cc1[nH]nc2c1C(c1ccc(-c3ccccc3C#N)o1)C(C#N)=C(N)O2 (centres undefined)	.	-1.2	64.7*	3.7
CN(C)c1ccc(C(=O)c2ccccc2C(=O)O)c(O)c1	27.2	1.8	1.4	40.7*
CC(=O)c1cc(-c2cc(C(F)(F)F)cc(C(F)(F)F)c2)c(=O)n2c1CCC2	9.7	.	.	.
Cc1c(/C=C(\C#N)C(=O)NCc2ccccc2)cc(C#N)n1C	19.4	-3.5	-4.7	34.9*
COc1ccc(C2CC(c3cccc(F)c3)=NN2c2ccc(S(N)(=O)=O)cc2)cc1 (centres undefined)	-162.9	+	.	24.0
COc1ccc(C2CC(c3cccs3)=NN2c2ccc(C=O)cc2)cc1 (centres undefined)	0.2	.	i	.
NC(=O)N/N=C/C=C/c1ccccc1	0.5	1.5	-3.1	11.2
CCc1ccc(/C=C/C(=O)C2C(=O)c3ccccc3C2=O)cc1	15.8	-0.7	32.8*	39.2*
SMILES	CCHFV vOTU inh	FBA Mtb inh	RecA splice inh	GDH-TPI counter
COc1c2c(c3c(c1OC)c(=O)c1ccccc1n3C)OCO2	22.0	-1.4	.	1.7
Cc1ccc(C(=O)NCCN2CCNC2=O)cc1	-10.9	0.9	0.7	3.8
CNC(=O)/C(C#N)=C/c1c(N(Cc2ccccc2)Cc2ccccc2)nc2c(C)cccn2c1=O	-23.7	2.8	31.0*	8.4
O=C(N/N=C/c1cccn1-c1ccc([N+](=O)[O-])cc1)c1cccnc1	4.5	-7.7	-5.6	53.1*
O=C(O)/C=C/C(=O)Nc1ccc(Oc2ncnc3cc(Cl)ccc23)nc1	.	.	-0.2	.
CCc1cc(=O)oc2cc(C)c(CN3CCCC3)c(O)c12	19.0	-1.2	-5.1	20.5
O=C(N[C@H](C(=O)N1CCC[C@H]1C(=O)NCCc1ccccc1Cl)C1CCCCC1)c1ccccc1	9.3	.	.	.
O=C(O)c1ccc(/C=C(\c2nc3ccccc3[nH]2)c2nc3ccccc3s2)cc1	17.9	-0.7	38.9*	65.0*
CN(C)c1ccc(/C=N/NC(=O)c2ccco2)cc1	2.0	-3.2	-2.7	47.4*
O=C(CCCN=C1NS(=O)(=O)c2ccccc21)OCC(=O)c1ccccc1Cl	-6.0	3.2	-1.8	-2.2
N#CC(C#N)=Cc1c[nH]c(=O)c(C#N)c1Nc1ccccc1	-336.9	+	i	16.1
CC(C)OCCCn1c(=NC(=O)c2cccs2)c(C#N)cc2c(=O)n3ccccc3nc21	-284.6	+	-62.6	3.9
COc1cccc(C(=O)Oc2ccccc2/C=C\C(=O)c2cc3ccccc3o2)c1	14.0	-0.7	26.0	31.1*
COc1ccccc1/C=C\C=N\NC(=O)CCn1nnc2ccccc21	9.4	4.2	1.4	38.1*
CCOc1ccccc1N1CC(O)=C(c2nc3ccccc3s2)C1=N	7.9	4.0	0.8	22.9
CCc1cc(=O)oc2c(CNCc3ccccc3F)c(O)c(Cl)cc12	-366.3	+	-36.5	22.9
COCC(C)NC(=O)c1cc2cc(OC)ccc2[nH]1 (centres undefined)	-31.5	46.5*	3.4	4.0
Nc1ccc2nc(-c3cccc(-c4nc5ccc(N)cc5[nH]4)n3)[nH]c2c1	-1.9	-0.8	11.3	18.2
CC1CC(=Cc2ccc([N+](=O)[O-])cc2)C(=O)O1 (centres undefined)	-1.4	-2.4	.	30.7*
Cc1cc(OCC(=O)N2CCC(C(N)=O)CC2)c2c(C)c(C)c(=O)oc2c1	.	7.3	10.9	-6.9
Cc1cc(N/N=C/c2ccc(O)cc2)nc(NS(=O)(=O)c2ccccc2)n1	17.1	-1.5	-2.9	74.1*
O=C(N/N=C/c1c(O)n(-c2ccccc2Cl)c(=O)c2ccccc12)C1COc2ccccc2O1 (centres undefined)	.	34.4*	5.8	15.1
Cn1c(=O)n(C)c2cc(S(=O)(=O)NCC(=O)O)ccc21	-4.6	-1.6	-1.1	0.6
O=C(OCC(=O)N1CCOCC1)c1ccc2ccccc2c1O	-14.4	22.9	.	10.8
Cc1ccc(S(=O)(=O)N2CCN(CCc3ccccc3)CC2)c(C)c1	11.5	0.4	4.8	-4.4
SMILES	CCHFV vOTU inh	FBA Mtb inh	RecA splice inh	GDH-TPI counter
CC(C)C[C@H]1CN(CCCC[C@@H]2CNC(=O)C(=O)N2CC2CCCCC2)C(=O)C(=O)N1Cc1ccccc1	3.4	.	.	.
O=C(C(=O)N1CCC(CNS(=O)(=O)c2cc(C(F)(F)F)cc(C(F)(F)F)c2)CC1)c1cc2ccccc2o1	2.5	.	.	.
Cc1sc(=NC(=O)c2ccco2)n(C)c1-c1ccc(Cl)cc1	11.0	4.9	3.9	51.7*
CSCCC(NC(C)=O)C(=O)Oc1ccc2c3c(c(=O)oc2c1)CCCC3 (centres undefined)	-314.0	+	-31.7	6.4
COc1ccc(-c2cc(C(=O)N3CCCCC3)c3ccccc3n2)cc1	-132.6	128.0*	3.1	12.2
COc1cc(NC(=O)c2ccco2)c(OC)cc1NC(=O)Nc1ccc(Cl)cc1	-17.0	6.9	-4.9	31.1*
CCCCNC(=O)C1CCCN1C(=O)Nc1cc(C)cc(C)c1 (centres undefined)	0.5	.	.	.
CCC(=O)c1cc2c(C)cc(=O)oc2c(C)c1O	-4.7	2.9	0.3	6.5

Bioassay records (PubChem BioAssay)
